From PubChem BioAssay (EPA / NIEHS)
Activity calls are given as the source filed them. Rule for the calls: active = hit-call score of the fitted dose curve at least 0.9, where 1 is the maximum; inactive = score below 0.9.

How the values were obtained:
[1] = read-out: Vascular cell adhesion molecule 1 (VCAM1), VCAM1 (gene 7412); assay: BSK_CASM3C_VCAM1: BioMAP Diversity Plus: CASM3C Assay for Vascular cell adhesion molecule 1 (VCAM1) Biomarker Activity (AID 2283055); conditions: primary human coronary artery smooth muscle cells; actives raise or lower the signal;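 note: VCAM-1 protein level quantified by ELISA on the cells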
[2] = read-out: Epidermal growth factor receptor (EGFR), EGFR (gene 1956); assay: BSK_hDFCGF_EGFR: BioMAP Diversity Plus: hDFCGF Assay for Epidermal growth factor receptor (EGFR) Biomarker Activity (AID 2283057); conditions: primary human foreskin fibroblasts; actives raise or lower the signal
Summary of the method: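 hDFCGF system, primary human foreskin fibroblasts; compound 24 h; EGFR measured by ELISA; DMSO = negative control/baseline; bidirectional fitting.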

[3] = read-out: Interleukin-8 (IL8), CXCL8 (gene 3576); assay: BSK_hDFCGF_IL8: BioMAP Diversity Plus: hDFCGF Assay for Interleukin-8 (IL8) Biomarker Activity (AID 2283058); conditions: primary human foreskin fibroblasts; actives raise or lower the signal
Summary of the method: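 IL-8 levels from compound-treated primary human fibroblasts were read by ELISA at 24 h, with DMSO serving as baseline for bidirectional fitting.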

[4] = BSK_hDFCGF_Proliferation: Cell Proliferation Assessment in the BioMAP Diversity Plus: hDFCGF Assay (AID 2283059); conditions: primary human foreskin fibroblasts;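 note: curves fitted for both rise and fall of signal versus DMSO baseline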
Summary of the method: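 Steps: dose primary human dermal fibroblasts (foreskin); […] fix in 10% TCA; stain with 0.1% SRB; read 560 nm; fit gain or loss of signal against DMSO.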

[5] = read-out: Macrophage colony-stimulating factor (MCSF), CSF1 (gene 1435); assay: BSK_hDFCGF_MCSF: BioMAP Diversity Plus: hDFCGF Assay for Macrophage colony-stimulating factor (MCSF) Biomarker Activity (AID 2283060); conditions: primary human foreskin fibroblasts; actives raise or lower the signal
Summary of the method: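 M-CSF levels, determined by ELISA, are taken at 24 h after dosing human skin fibroblasts. Responses in either direction are fitted with DMSO serving as the baseline.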

[6] = BSK_hDFCGF_SRB: Viability Assessment in the BioMAP Diversity Plus: hDFCGF Assay (AID 2283061); conditions: primary human foreskin fibroblasts;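 note: cells exposed to compound for 24 h before the read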
Summary of the method: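 Cells were dosed with test chemical, cultured 24 h, fixed with 10% TCA, then stained with 0.1% SRB and read at 560 nm. The fibroblasts were human foreskin primary cells, and DMSO served as baseline.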

[7] = read-out: TIMP metallopeptidase inhibitor 1 (TIMP1), TIMP1 (gene 7076); assay: BSK_hDFCGF_TIMP1: BioMAP Diversity Plus: hDFCGF Assay for TIMP metallopeptidase inhibitor 1 (TIMP1) Biomarker Activity (AID 2283062); conditions: primary human foreskin fibroblasts; actives raise or lower the signal
Summary of the method: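 Fibroblasts from human foreskin are treated with test chemical and harvested at 24 h. TIMP-1 is quantified by ELISA, and gain or loss of signal is scored against DMSO.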

[8] = read-out: Monokine induced gamma interferon (MIG), CXCL9 (gene 4283); assay: BSK_hDFCGF_MIG: BioMAP Diversity Plus: hDFCGF Assay for Monokine induced gamma interferon (MIG) Biomarker Activity (AID 2283063); conditions: primary human foreskin fibroblasts; actives raise or lower the signal
Summary of the method: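 MIG signal, determined by ELISA, reflects 24 h chemical exposure of human skin primary fibroblasts. DMSO serves as negative control and baseline.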

[9] = read-out: Matrix Metallopeptidase 1 (MMP1), MMP1 (gene 4312); assay: BSK_hDFCGF_MMP1: BioMAP Diversity Plus: hDFCGF Assay for Matrix Metallopeptidase 1 (MMP1) Biomarker Activity (AID 2283064); conditions: primary human foreskin fibroblasts; actives raise or lower the signal
Summary of the method: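 hDFCGF primary fibroblasts (human foreskin); chemical added; 24 h; MMP1 by ELISA; bidirectional fit vs DMSO.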

[10] = read-out: Collagen III, COL3A1 (gene 1281); assay: BSK_hDFCGF_CollagenIII: BioMAP Diversity Plus: hDFCGF Assay for Collagen III Biomarker Activity (AID 2283056); conditions: primary human foreskin fibroblasts; actives raise or lower the signal
Summary of the method: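 Cells: human foreskin fibroblasts, primary. Dosing followed by 24 h incubation, then ELISA for collagen III. Both increases and decreases scored relative to DMSO.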

Measured: AC50

O=C(OC[C@H]1O[C@@H](OC(=O)c2cc(O)c(O)c(OC(=O)c3cc(O)c(O)c(O)c3)c2)[C@H](OC(=O)c2cc(O)c(O)c(OC(=O)c3cc(O)c(O)c(O)c3)c2)[C@@H](OC(=O)c2cc(O)c(O)c(OC(=O)c3cc(O)c(O)c(O)c3)c2)[C@@H]1OC(=O)c1cc(O)c(O)c(OC(=O)c2cc(O)c(O)c(O)c2)c1)c1cc(O)c(O)c(OC(=O)c2cc(O)c(O)c(O)c2)c1
active: [4] 3.77 µM | [5] 1.21 µM | [8] 2.12 µM | [9] 1.86 µM
not listed: [10]
inactive: all other assays above

Cn1c(=O)cc(Oc2ccc(F)cc2F)c2cnc(NCC(C)(C)O)nc21
active: [5] 0.691 µM | [9] 1.12 µM
not listed: [6] | [8]
inactive: all other assays above

CC(=O)OCCC(C)C
not listed: [6]
inactive: all other assays above

Nc1ccc(Nc2ccccc2)cc1
active: [4] 7.37 µM
not listed: [6]
inactive: all other assays above

COc1ccc(/C=C/S(=O)(=O)NC(=O)c2ccc(C)cc2Cl)cc1
active: [4] 13.6 µM
not listed: [6] | [8]
inactive: all other assays above

O=C(CCCCCCCCc1cccnc1)N1CCC(C=C(c2ccccc2)c2ccccc2)CC1
inactive: [2]
active: [1] 37.9 µM | [10] 4.91 µM | [3] 10.7 µM | [4] 5.65 µM | [5] 7.88 µM | [7] 7.71 µM | [9] 9.34 µM

CCOc1cccc(-n2cc(C(=O)N3CCN(c4cc(C(=O)O)c5ccccc5c4)CC3)nc2-c2ccc(C)cc2)c1
active: [1] 19.2 µM | [10] 4.99 µM | [2] 5.21 µM | [3] 14.2 µM | [4] 10.2 µM | [5] 7.68 µM | [7] 13.3 µM | [9] 16.5 µM

CN(C)c1ccc(Cc2ccc(N(C)C)cc2)cc1
active: [4] 3 µM | [9] 20 µM
not listed: [6] | [8]
inactive: all other assays above

Clc1nc(Cl)c(Cl)c(Cl)c1Cl
not listed: [6] | [8]
inactive: all other assays above

CCNc1ccccc1
not listed: [6] | [8]
inactive: all other assays above

Fc1ccccc1[C@@H](F)COC1CCC(Nc2ncnc3[nH]ncc23)CC1 (stereo not given in full)
active: [1] 7.56 µM | [4] 10.3 µM
not listed: [6] | [8]
inactive: all other assays above

COC(=O)CC(=O)OC
not listed: [6]
inactive: all other assays above

On1ccccc1=S
active: [10] 1.41 µM | [3] 0.791 µM | [4] 0.148 µM | [5] 0.892 µM | [7] 1.4 µM | [9] 1.35 µM
inactive: [1] | [2]

CC/C(=C\C(=N/O)C(N)=O)C(C)[N+](=O)[O-] (stereo not given)
not listed: [6] | [8]
inactive: all other assays above

CCCC(=O)OCC
not listed: [6] | [8]
inactive: all other assays above

O=C(O)c1cccc(N(Cc2cccnc2)c2ccc(OC(F)F)c(OC(F)F)c2)c1
not listed: [6]
inactive: all other assays above

O=C(O)CCN(C1(C(=O)NO)CCCC1)S(=O)(=O)c1ccc(Oc2ccc(F)cc2)cc1
not listed: [6]
inactive: all other assays above

CCCCCCc1ccc(O)cc1O
inactive: [1]
active: [10] 17.5 µM | [2] 20 µM | [4] 19 µM | [5] 28.1 µM | [6] 31.2 µM | [7] 33.2 µM | [8] 33.6 µM | [9] 37.9 µM

COC(=O)c1ccccc1O
not listed: [6] | [8]
inactive: all other assays above

O=C(O)c1cccc(Oc2ccccc2)c1
not listed: [6] | [8]
inactive: all other assays above

CCCCC(CC)COC(=O)c1ccc(C(=O)OCC(CC)CCCC)cc1 (stereo not given)
not listed: [6] | [8]
inactive: all other assays above
